# Bioassay records deposited in PubChem BioAssay by National Center for Advancing Translational Sciences (NCATS).
# Shown are actives, neighbours in structure and some others; about 7.4% of the full set was active somewhere.
# Rab9 prom act: activates the Rab9 promoter; Huh7 Rab9 promoter-luciferase reporter, luminescence, 24 h; hit rate 2.8% among 320,000; Potency, µM (top dose mostly 9.22 µM), for the others: at the highest dose activation, negative = inhibition, most hits filed as activators; AID 485297; note: % of control where 0% means no effect; nearly all actives have a fitted effect of over 60% in size
#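 Promoter activation is measured as luciferase luminescence in Huh7 cells stably transfected with a Rab9 promoter–luciferase construct, following 24 h compound exposure at 37 °C and 10 min reagent incubation at ambient temperature.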
# SMN2 splice enh: enhancers of SMN2 splice variant expression; HEK293 SMN2-luciferase splicing reporter, luminescence, 30-36 h; Potency, µM (series often up to 46.1 µM), for inactives: top-dose activity change, positive = activation, usual class: activators; hit rate 2.8% among 210,000; AID 1458; note: % of control where 0% means no effect; nearly all actives have a fitted effect of over 55% in size
#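 HEK293 cells carry an SMN2 minigene-luciferase reporter in which exon 7 inclusion puts luciferase in frame. Cells were seeded at 2000 cells/well, attached for 10-12 hours, then exposed to compounds for 30-36 hours at 37C before ONE-Glo luminescence.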
# Luc counter: counter-screen: inhibitors of Kinase-Glo firefly luciferase. Q27757. Kinase-Glo luciferase, ATP luminescence, 8 min. Potency, µM (highest dose often 38.3 µM), for the others: top-dose activity change, negative = inhibition, hits mostly inhibitors. hit rate 0.28% among 200,000; note: % is set by controls: 0 for no effect and ±100 for the full control effect; nearly all actives have a fitted effect of over 60% in size
#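 Kinase-Glo luciferase light output from ATP and luciferin was measured with 10 uM ATP, within the enzyme's linear range. Buffer: 50 mM imidazole pH 7.2, 50 mM KCl, 7 mM MgCl2, 0.01% Tween 20, 0.05% BSA; luminescence read after 8 min at ambient temperature.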
# FLuc counter: counter-screen for miR-21 project: firefly luciferase inhibitors or activators. purified FLuc, Km substrates, luminescence inhibition. P08659. hit rate 6.9% among 360,000. Potency, µM (doses to about 57.5 µM), for the others: at the top dose activity change, negative = inhibition, hits mostly inhibitors. AID 588342;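 note: plate controls were vehicle for no effect and reference inhibitor for full effect; nearly all actives have a fitted effect of over 55% in size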
# Target sequence (P08659 whole entry, looked up): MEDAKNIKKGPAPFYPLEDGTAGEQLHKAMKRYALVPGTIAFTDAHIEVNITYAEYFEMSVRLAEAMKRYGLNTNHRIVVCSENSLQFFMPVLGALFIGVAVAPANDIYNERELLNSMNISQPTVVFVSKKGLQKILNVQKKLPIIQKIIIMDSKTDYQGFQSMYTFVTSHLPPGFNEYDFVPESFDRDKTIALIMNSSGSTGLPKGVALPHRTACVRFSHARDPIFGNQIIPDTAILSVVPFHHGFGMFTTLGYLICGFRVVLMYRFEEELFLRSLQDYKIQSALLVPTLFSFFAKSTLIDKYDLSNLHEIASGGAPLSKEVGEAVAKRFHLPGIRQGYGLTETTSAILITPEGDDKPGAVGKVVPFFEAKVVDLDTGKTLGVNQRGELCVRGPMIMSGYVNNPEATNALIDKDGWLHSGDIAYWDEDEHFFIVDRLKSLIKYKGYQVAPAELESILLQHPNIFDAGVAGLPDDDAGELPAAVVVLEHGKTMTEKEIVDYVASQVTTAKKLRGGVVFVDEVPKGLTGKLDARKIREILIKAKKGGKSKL
#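 Biochemical qHTS of compounds, final roughly 60 µM downward over six points, against 10 nM purified firefly luciferase using Km concentrations of substrates (10 uM D-luciferin, 10 uM ATP) in Tris acetate pH 7.5 buffer; luminescence output.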
# NPC1 promoter act: activates the NPC1 promoter; Huh7 NPC1 promoter luciferase reporter, 24 h; Potency, µM (highest dose often 9.22 µM), inactives show at the top dose activation, most hits filed as activators; hit rate 2.4% among 320,000; note: % of control where 0% means no effect; nearly all actives have a fitted effect of over 60% in size
#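 Compounds in DMSO were transferred onto Huh7 NPC1-luciferase reporter cells pre-incubated 2 h; after 24 h at 37 °C, Amplite reagent was dispensed and luminescence recorded 10 min later.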
# ELG1 genotoxic: induces genotoxicity in HEK293T cells with luciferase-tagged ELG1. HEK293T ELG1-luciferase reporter, luminescence, 16 h. Potency, µM (top dose mostly 46 µM), for inactives: top-dose activity change, positive = activation, hits mostly activators. hit rate 1.3% among 330,000; note: % of control where 0% means no effect; nearly all actives have a fitted effect of over 60% in size
#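 Step 1: seed 2,000 HEK293T ELG1-luciferase cells per well. Step 2: add compound or DMSO, incubate 16 hr at 37 °C. Step 3: ONE-Glo, 30 min at room temperature, read luminescence.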
# Numbers without * were called inactive; ? = inconclusive; . = not tested or not shown; [ ] = remark or other dose. Calls come from the whole dose curve; as a rule, active = well fitted curve in the direction sought with a large enough effect; inconclusive = small, poorly fitted or top-dose-only effect, or another doubt; inactive = no such curve, though single readings can be large; an effect the other way counts as inactive or inconclusive. Potency is the fitted concentration of half-maximal effect.
SMILES,Rab9 prom act,SMN2 splice enh,Luc counter,FLuc counter,NPC1 promoter act,ELG1 genotoxic
Clc1cccc(-n2ncc3c(N4CCCCCC4)ncnc32)c1,.,.,.,1.7µM*,.,.
Cc1ccc(-c2nc3ccccc3s2)cc1NC(=O)c1ccc2c(c1)OCO2,-3%,-4%,0%,4.8µM*,11%,-1%
O=C(CSc1nnc(-c2ccco2)o1)c1ccccc1Cl,?,22%,2%,27µM*,17%,15%
Cc1ccc(-n2nc(C(=O)N(C)Cc3ccccc3)c3c4ccccc4n(C)c3c2=O)cc1,.,17%,.,-18%,.,.
Cc1ccc(C)c(Cn2nnc3c(=O)[nH]c(C4CCCN(C(=O)c5cccs5)C4)nc32)c1 (stereo not drawn),-5%,.,.,2%,1%,-6%
Cc1cccc(NC(=O)Cn2c(=O)n(CCCS(=O)(=O)C3CCCCC3)c(=O)c3ccccc32)c1,.,1%,.,-6%,.,.
CCc1nnc(NS(=O)(=O)c2ccc(N=Cc3c(C)[nH]n(-c4ccc(Cl)cc4)c3=O)cc2)s1,3%,-9%[1.84 µM],-8%,-20%,1%,4%
O=C(CCCc1c[nH]c2ccccc12)NCc1ccccc1C(F)(F)F,2%,.,.,2%,-9%,-5%
COc1cccc(CNc2ccc(Br)cn2)c1O,2.8µM*,14µM*,-2%,1.5µM*,1µM*,?
CC(=O)/C=C(\C)Nc1ccccc1O,-1%,.,.,5%,-7%,5%
O=C1C(CSCc2ccccc2)NC(=S)N1c1ccccc1 (stereo not drawn),-40%,.,.,-4%,-34%,0%
Cc1cc(C(=O)NN=C2CCCCC2)c2ccccc2n1,-6%,-14%,6%,4%,-1%,-1%
O=C(Nc1cccc(Cl)c1)Nc1nc(-c2ccccc2)cs1,-2%,-36%,2%,-4%,7%,-1%
CC(C)(C)c1cc(C(=O)N/N=C/c2ccc(-c3ccccc3[N+](=O)[O-])o2)n[nH]1,9%,.,.,21µM*,18%,-3%
O=c1oc2ccccc2cc1-c1cn2cc(Cc3ccc(F)cc3)sc2n1,.,16%,.,3%,.,.
Cc1ccc(/C(N)=N/OC(=O)/C=C/c2ccccc2)cc1,12%,-6%,-5%,24µM*,0%,13%
CCC(C)c1ccc(OCc2ccc(C(=O)OC)o2)cc1 (stereo not drawn),0.5µM*,.,.,?,0.63µM*,?
O=C(Nc1nc(-c2ccco2)c(-c2ccco2)s1)c1cnccn1,-1%,.,.,-4%,-11%,-6%
N/C(=N\OC(=O)COc1ccccc1)c1ccccn1,23%,-9%[1.84 µM],-5%,?,19%,?
COc1ccc(N/C=C/C(=O)c2cc(OC)c(OC)c(OC)c2)cc1,-8%,.,.,6µM*,-8%,?
C/C=C(/C)C(=O)Nc1cccc(C2=NOC3(C2)C[C@@H](C(N)=O)N(C(=O)c2ccc(OC)cc2)C3)c1 (stereo partly drawn),1%,.,.,3%,-7%,4%
COc1ccc(C(=O)N2CCC[C@@]3(CCN(Cc4ccc(C#N)cc4)C3)C2)cc1,.,-12%,-5%,.,.,.
Cc1ccc2nc(C)c(C(=O)N/N=C/c3ccccc3[N+](=O)[O-])cc2c1,11%,5%,1%,6.7µM*,5%,8%
O=C(Nc1sc2c(c1C(=O)O)CCCC2)c1cccs1,3%,?,-2%,17µM*,18%,-8%
Cc1ccc(C(=O)N2CC(C)OC(C)C2)cc1[N+](=O)[O-] (stereo not drawn),-3%,.,-1%,-1%,-9%,1%
Cc1cc(C)cc(NC(=O)c2c(C)oc3nc(C)nc(N4CCCC4)c23)c1,.,.,.,15%,.,.
O=C(c1ccco1)n1nc(-c2ccc(Cl)cc2)nc1NCc1ccco1,.,15%,-3%,0%,.,.
Cc1cc(C(=O)COc2cccc(-n3cnnn3)c2)c(C)n1-c1ccccc1,23%,-32%,0%,3µM*,3%,-9%
